# Laboratory results: PubChem BioAssay
# Activity calls are given as the source filed them. Cut-off read from the data, not from the text of the source, unless noted: active = inhibition above about 80%; inactive = the rest.
# Assays:
# [1] = growth inhibition, single agent or in combination, cell-based, chromothripsis tumors, cisplatin or BGB combos (AID 1671449); conditions: LFS_MB_P medulloblastoma cells;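 note: cells exposed for 96 hours; 0% = vehicle DMSO and 100% = killing by high DMSO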
# [2] = growth inhibition, single agent and combos, cell-based, chromothripsis tumors, cisplatin or BGB combos (AID 1671450); conditions: HDN33 neuroblastoma cells, stronger effect = higher value;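 note: cells exposed to compound for four days; 0% = vehicle DMSO and 100% = cell killing by high DMSO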
# [3] = growth inhibition, single agents and combos, ICB984, cell-based, cisplatin or BGB combos, synergistic combos for chromothripsis tumors (AID 1671451; call rule not given here;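 note: cells exposed for 96 hours before readout; 0% = vehicle DMSO and 100% = killing by high DMSO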); conditions: ICB984 medulloblastoma cells, drug combinations, stronger effect = higher value
# [4] = growth inhibition, single agents and combos, LFS_MB_1R, cell-based, cisplatin or BGB combos, synergistic combos for chromothripsis tumors (AID 1671452); conditions: LFS_MB_1R medulloblastoma cells, stronger effect = higher value;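 note: cells exposed for 96 hours before readout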
# [5] = growth inhibition, single agents and combos, HTB85, cell-based, BGB or cisplatin IC20 combos, synergistic combos for chromothripsis tumors (AID 1671453); conditions: HTB85 osteosarcoma cells, drug combinations, stronger effect = higher value;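 note: cells exposed for 96 hours before readout; 0% = vehicle DMSO and 100% = high DMSO killing control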
# [6] = growth inhibition, single agents and combos, CRL2098, cell-based, BGB or cisplatin IC20 combos, synergistic combos for chromothripsis tumors (AID 1671454); conditions: CRL2098 osteosarcoma cells, drug combinations, stronger effect = higher value;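 note: cells exposed for 96 h before readout; 0% = vehicle DMSO and 100% = killing by high DMSO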
# [7] = growth inhibition, single agents and combos, HD-MB03, cell-based, BGB or cisplatin IC20 combos, synergistic combos for chromothripsis tumors (AID 1671455; in the data active = inhibition above about 83%;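 note: 0% = vehicle DMSO and 100% = high DMSO as cytotoxic control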); conditions: HD-MB03 medulloblastoma cells, stronger effect = higher value
# [8] = growth inhibition, single agents and combos, UWB1.289, cell-based, BGB or cisplatin combos, synergistic combos for chromothripsis tumors (AID 1671456); conditions: UWB1.289 ovarian carcinoma cells, stronger effect = higher value;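 note: cells exposed to compound for four days; 0% = vehicle DMSO and 100% = killing by high DMSO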
# [9] = growth inhibition, single agents and combos, LFS_MB_2R, cell-based, cisplatin combos, synergistic combos for chromothripsis tumors (AID 1671457); conditions: LFS_MB_2R medulloblastoma cells, stronger effect = higher value;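 note: cells exposed to compound for four days before readout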
# [10] = growth inhibition, MDA-MB-436, cell-based, BGB or cisplatin combos, synergistic combos for chromothripsis tumors (AID 1671458; call rule not given here;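 note: cells exposed for 96 hours; 0% = vehicle DMSO and 100% = killing by high DMSO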); conditions: MDA-MB-436 breast carcinoma growth inhibition, drug combinations, stronger effect = higher value
# [11] = UWB1.289_BRCA1 ovarian cancer growth, cell-based, BGB or cisplatin combinations (AID 1671459); conditions: UWB1.289 BRCA1 ovarian carcinoma, drug combinations, stronger effect = higher value
# [12] = drug combination toxicity in non-malignant astrocytes – cell-based, BGB or cisplatin IC20 combos, cytotoxicity control for chromothriptic childhood tumor combination screen (AID 1671460); conditions: Human astrocytes, viability inhibition, drug combinations, at 0.5 µM, stronger effect = higher value;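 note: cells exposed to compounds for 96 hours before viability readout; 0% = vehicle and 100% = killing control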
# [13] = BT084 cell growth, single and combined drugs, ICGC_MB145, cisplatin and BGB IC40 combos (AID 1671461); conditions: BT084 medulloblastoma cells, drug combinations, stronger effect = higher value;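 note: cells exposed to drugs for 96 hours; 0% = vehicle DMSO and 100% = high DMSO full killing control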
# [14] = RCMB18 cell growth, single agent and combined, cisplatin and BGB IC40 combos (AID 1671462); conditions: RCMB18 medulloblastoma cells, stronger effect = higher value;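 note: cells exposed to compound for four days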
# [15] = CRL1545 cell growth, single agent and combined, cisplatin and BGB IC20 combos (AID 1671464); conditions: CRL1545 osteosarcoma cells, stronger effect = higher value;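 note: cells exposed to compound for 96 hours before readout; 0% = vehicle DMSO and 100% = high DMSO killing control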
# [16] = at 0.5 µM, stronger effect = higher value
# [17] = measured here: combination with BGB IC20, at 0.005 µM
# [18] = measured here: combination with BGB IC40, at 0.005 µM
# [19] = measured here: combination with BGB IC40, at 0.05 µM
# [20] = measured here: combination with cisplatin, at 0.5 µM, stronger effect = higher value
# [21] = measured here: combination with cisplatin, at 5 µM, stronger effect = higher value
# [22] = measured here: with BGB IC20 combination, at 0.5 µM
# [23] = measured here: with cisplatin IC20 combination, at 0.5 µM
# [24] = measured here: 5 uM single agent, at 5 µM
# [25] = measured here: combination with cisplatin, at 0.5 µM
# [26] = measured here: combination with cisplatin, at 5 µM
# [27] = measured here: with BGB IC20, at 0.5 µM
# [28] = measured here: with BGB IC20, at 5 µM
# [29] = measured here: with cisplatin IC20, at 0.5 µM
# [30] = measured here: with cisplatin IC20, at 5 µM
# [31] = measured here: combination with BGB at IC20, at 0.5 µM
# [32] = measured here: combination with cisplatin at IC20, at 0.5 µM
# [33] = measured here: combo with BGB at IC20, at 0.5 µM
# [34] = measured here: combo with cisplatin at IC20, at 0.5 µM
# [35] = measured here: inhibition with BGB combination, at 0.05 µM
# [36] = measured here: inhibition with cisplatin combination, at 0.05 µM
# [37] = measured here: BGB combination, at 0.5 µM
# [38] = measured here: BGB combination, at 5 µM
# [39] = measured here: cisplatin combination, at 0.5 µM
# [40] = measured here: cisplatin combination, at 5 µM
# [41] = BGB combination, concentration series, at 5 µM
# [42] = cisplatin combination, concentration series, at 5 µM
# [43] = measured here: combo with BGB IC20
# [44] = measured here: combo with cisplatin IC20
# [45] = cisplatin combination, at 0.5 µM
# [46] = measured here: BGB IC40 combination 0.05 uM, at 0.05 µM
# [47] = measured here: BGB IC40 combination, at 0.05 µM
smiles,measurement,setting,value
C=C(NC(=O)C(=C)NC(=O)c1csc(C2=NC3c4csc(n4)C4NC(=O)c5csc(n5)C(C(C)(O)C(C)O)NC(=O)C5CSC(=N5)/C(=C/C)NC(=O)C(C(C)O)NC(=O)c5csc(n5)C3(CC2)NC(=O)C(C)NC(=O)C(=C)NC(=O)C(C)NC(=O)C(C(C)CC)NC2C=Cc3c(C(C)O)cc(nc3C2O)C(=O)OC4C)n1)C(N)=O (stereo unspecified),inhibition,[1]; [16],-22.9% (inactive)
same,inhibition,[1]; [17],-22.9%
same,inhibition,[1]; [18],-22.6%
same,inhibition,[1]; [19],-22%
same,inhibition,[1]; [20],-25.6%
same,inhibition,[1]; [21],114%
same,inhibition,"[2]; BGB combo, at 5 µM",99.7%
same,inhibition,[2]; at 0.5 µM,-22.8% (inactive)
same,inhibition,"[2]; cisplatin combo, at 5 µM",99.7%
same,inhibition,[2]; [22],-25.3%
same,inhibition,[2]; [23],-12.8%
same,inhibition,"[2]; single agent, at 5 µM",99.8%
same,inhibition,"[3]; BGB IC20 combo, at 0.005 µM",7.79%
same,inhibition,"[3]; BGB IC40 combo, at 0.005 µM",-7.37%
same,inhibition,"[3]; BGB IC40 combo, at 0.05 µM",95.2%
same,inhibition,[3]; at 0.5 µM,-28.5% (inactive)
same,inhibition,"[3]; cisplatin combo, at 0.05 µM",95%
same,inhibition,"[3]; cisplatin combo, at 0.5 µM",-29.7%
same,inhibition,"[3]; cisplatin combo, at 5 µM",-54.9%
same,inhibition,[3]; [24],-28.7%
same,inhibition,[4]; at 0.5 µM,-38.7% (inactive)
same,inhibition,[4]; [19],-31%
same,inhibition,[4]; [25],-9.9%
same,inhibition,[4]; [26],100%
same,inhibition,[5]; at 0.5 µM,11.5% (inactive)
same,inhibition,[5]; [27],1.15%
same,inhibition,[5]; [28],70.9%
same,inhibition,[5]; [29],-4.79%
same,inhibition,[5]; [30],86.9%
same,inhibition,"[5]; single agent, at 5 µM",98.8%
same,inhibition,[6]; at 0.5 µM,-6.59% (inactive)
same,inhibition,[6]; [31],7.69%
same,inhibition,[6]; [32],-29.4%
same,inhibition,[7]; at 0.5 µM,2.14% (inactive)
same,inhibition,[7]; [33],13.1%
same,inhibition,[7]; [34],-39.1%
same,inhibition,[8]; at 0.5 µM,-0.91% (inactive)
same,inhibition,[8]; [35],-20.4%
same,inhibition,[8]; [36],-15.4%
same,inhibition,[9]; at 0.5 µM,-37% (inactive)
same,inhibition,[9]; [25],-29.7%
same,inhibition,[9]; [26],104%
same,inhibition,[10]; at 0.5 µM,16.8% (inactive)
same,inhibition,[10]; [37],16.2%
same,inhibition,[10]; [38],90.8%
same,inhibition,[10]; [39],25.6%
same,inhibition,[10]; [40],94.8%
same,inhibition,[11]; [41],97.5%
same,inhibition,[11]; at 0.5 µM,2.16% (inactive)
same,inhibition,[11]; [42],94.4%
same,inhibition,[12],-36.8% (inactive)
same,inhibition,[12]; [43],-24.8%
same,inhibition,[12]; [44],-63.7%
same,inhibition,[13]; at 0.5 µM,13.8% (inactive)
same,inhibition,[13]; [45],15.3%
same,inhibition,"[13]; cisplatin combination, at 5 µM",91.8%
same,inhibition,[13]; [46],-3.57%
same,inhibition,"[13]; single agent, at 5 µM",104%
same,inhibition,[14]; at 0.5 µM,-9.28% (inactive)
same,inhibition,"[14]; cisplatin combo, at 5 µM",96.8%
same,inhibition,[14]; [47],-17.4%
same,inhibition,[14]; [25],-6.48%
same,inhibition,"[14]; single agent, at 5 µM",90.8%
same,inhibition,[15]; at 0.5 µM,53.8% (inactive)
same,inhibition,[15]; [22],53.1%
same,inhibition,[15]; [23],53.1%
same,inhibition,"[15]; single agent, at 0.05 µM",-28.1%
same,inhibition,"[15]; single agent, at 5 µM",100%
NC(=O)c1cccc2[nH]c(-c3ccc(C4CCCN4)cc3F)nc12 (stereo unspecified),inhibition,[1]; [16],19.3% (inactive)
same,inhibition,[1]; [17],7.36%
same,inhibition,[1]; [18],-24.3%
same,inhibition,[1]; [19],1.68%
same,inhibition,[1]; [20],52.8%
same,inhibition,[1]; [21],58.1%
same,inhibition,"[2]; BGB combo, at 5 µM",54.3%
same,inhibition,[2]; at 0.5 µM,15.5% (inactive)
same,inhibition,"[2]; cisplatin combo, at 5 µM",60.1%
same,inhibition,[2]; [22],22.6%
same,inhibition,[2]; [23],10.8%
same,inhibition,"[2]; single agent, at 5 µM",54.9%
same,inhibition,"[3]; BGB IC20 combo, at 0.005 µM",3.69%
same,inhibition,"[3]; BGB IC40 combo, at 0.005 µM",-38.8%
same,inhibition,"[3]; BGB IC40 combo, at 0.05 µM",41.6%
same,inhibition,[3]; at 0.5 µM,-20.7% (inactive)
same,inhibition,"[3]; cisplatin combo, at 0.05 µM",39.3%
same,inhibition,"[3]; cisplatin combo, at 0.5 µM",-35.8%
same,inhibition,"[3]; cisplatin combo, at 5 µM",-28.7%
same,inhibition,[3]; [24],-6.58%
same,inhibition,[4]; at 0.5 µM,-15.8% (inactive)
same,inhibition,[4]; [19],-15.1%
same,inhibition,[4]; [25],-24.3%
same,inhibition,[4]; [26],48.8%
same,inhibition,[5]; at 0.5 µM,6.65% (inactive)
same,inhibition,[5]; [27],0.81%
same,inhibition,[5]; [28],37.8%
same,inhibition,[5]; [29],2.33%
same,inhibition,[5]; [30],51.1%
same,inhibition,"[5]; single agent, at 5 µM",52.6%
same,inhibition,[6]; at 0.5 µM,-18.9% (inactive)
same,inhibition,[6]; [31],-1.16%
same,inhibition,[6]; [32],-8.89%
same,inhibition,[7]; at 0.5 µM,7.06% (inactive)
same,inhibition,[7]; [33],1.45%
same,inhibition,[7]; [34],11.4%
same,inhibition,[8]; at 0.5 µM,9.31% (inactive)
same,inhibition,[8]; [35],-4.89%
same,inhibition,[8]; [36],-21.6%
same,inhibition,[9]; at 0.5 µM,-11.1% (inactive)
same,inhibition,[9]; [25],-12.4%
same,inhibition,[9]; [26],48.1%
same,inhibition,[10]; at 0.5 µM,12.2% (inactive)
same,inhibition,[10]; [37],-1.6%
same,inhibition,[10]; [38],34.2%
same,inhibition,[10]; [39],12.5%
same,inhibition,[10]; [40],56.6%
same,inhibition,[11]; [41],55.7%
same,inhibition,[11]; at 0.5 µM,12.5% (inactive)
same,inhibition,[11]; [42],69.9%
same,inhibition,[12],18.3% (inactive)
same,inhibition,[12]; [43],32.5%
same,inhibition,[12]; [44],12%
same,inhibition,[13]; at 0.5 µM,-17.4% (inactive)
same,inhibition,[13]; [45],-7.13%
same,inhibition,"[13]; cisplatin combination, at 5 µM",41.8%
same,inhibition,[13]; [46],14.7%
same,inhibition,"[13]; single agent, at 5 µM",45%
same,inhibition,[14]; at 0.5 µM,-17.5% (inactive)
same,inhibition,"[14]; cisplatin combo, at 5 µM",55.7%
same,inhibition,[14]; [47],-5.7%
same,inhibition,[14]; [25],-29.9%
same,inhibition,"[14]; single agent, at 5 µM",39.2%
same,inhibition,[15]; at 0.5 µM,-0.89% (inactive)
same,inhibition,[15]; [22],-14.3%
same,inhibition,[15]; [23],5.82%
same,inhibition,"[15]; single agent, at 0.05 µM",27.4%
same,inhibition,"[15]; single agent, at 5 µM",63.4%
